# Data published in the supplement of paper PMC8728848.
# This is one part of a sample in which the strongest signals are shown more often than they occur.
# B1: exo-alpha-sialidase (Propionibacterium acnes), Q6A7G1 (protein)
# chain: GSHMSGRAPAPVAATTQPKLVTGDITSTDQSGTNLFFGKKIVRNARGAIMKVDRTWPAAVPAPLPDVRADSSTRMLLGPVVDLAVNEHPEGVFYRIPALATASNGDLLASYDLRPGSAGDAPNPNSIVQRRSRDNGRTWGPQTVIHAGTPGRRKVGYSDPSYLVDPATGRILNFHVKSYDRGFATSEVGTDPDDRHVLHAEVSTSTDNGHTWTHRDITREITSDPTTRTRFVASGQGIALLHGPHAGRLIAQMTVRNSVGQQAQSIYSDDHGITWHAGNPVGRMMDENKVVELSDGTLMLNSRDAARSGRRKVAYSQDGGLTWGPVKLVDDLIDPTNNAQIIRAYPNARAGSAKARILLFTNARNATERVNGTLSVSCDDGRTWVSHQTYMPGEVGYTTAAVQSDGALGVLWERDGIRYSTIPMGWLNSVCPLAPSGRPTSGKPTSGTSLPPTAT
# What was measured:
# Assay in all cases: glycan array binding signal (z-score within array); higher = stronger binding
# Conditions in all cases: glycan notation: IUPAC condensed, linker removed
# [1] = biological target: Fuc(a1-2)Gal(b1-3)GalNAc(b1-4)[Neu5Ac(a2-3)]Gal(b1-4)Glc
# Method in brief: (§1)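 The binding signal is a Z-score computed within each array. Data were drawn from 3228 arrays in the Consortium for Functional Glycomics database, restricted to those with a known protein sequence. Scores were averaged over arrays of the same protein sequence at different concentrations or buffers, and over linkers, and negative values can be taken as non-binding.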
# Fuc(a1-2)Gal(b1-4)Glc = biological target: Fuc(a1-2)Gal(b1-4)Glc
# Method in brief: as §1
# Fuc(a1-2)Gal(b1-4)Glc6S = biological target: Fuc(a1-2)Gal(b1-4)Glc6S
# Method in brief: as §1
# [2] = biological target: Fuc(a1-2)[GalNAc(a1-3)]Gal(b1-3)GlcNAc
# Method in brief: as §1
# [3] = biological target: Fuc(a1-3)[Gal(b1-4)]GlcNAc(b1-4)Gal(b1-4)[Fuc(a1-3)]GlcNAc
# Method in brief: as §1
# Gal(a1-2)Gal = biological target: Gal(a1-2)Gal
# Method in brief: as §1
# [4] = biological target: Gal(a1-3)Gal(b1-4)GlcNAc(b1-3)GalNAc
# Method in brief: as §1
# Gal(a1-4)Gal(b1-4)Glc = biological target: Gal(a1-4)Gal(b1-4)Glc
# Method in brief: as §1
# [5] = biological target: Gal(a1-4)Gal(b1-4)GlcNAc(b1-3)Gal(b1-4)Glc
# Method in brief: as §1
# [6] = biological target: Gal(b1-3)GlcNAc(b1-3)Gal(b1-3)GlcNAc
# Method in brief: as §1
# [7] = biological target: Gal(b1-4)GlcNAc(a1-6)Gal(b1-4)GlcNAc
# Method in brief: as §1
# Gal3S(b1-3)GalNAc = biological target: Gal3S(b1-3)GalNAc
# Method in brief: as §1
# Gal3S(b1-4)GlcNAc = biological target: Gal3S(b1-4)GlcNAc
# Method in brief: as §1
# [8] = biological target: Neu5Ac(a2-3)Gal(b1-3)GalNAc
# Method in brief: as §1
# [9] = biological target: Neu5Ac(a2-3)Gal(b1-3)GalNAc(b1-4)[Neu5Ac(a2-3)]Gal(b1-4)Glc
# Method in brief: as §1
# [10] = biological target: Neu5Ac(a2-3)Gal(b1-3)GalNAc6S
# Method in brief: as §1
# [11] = biological target: Neu5Ac(a2-3)Gal(b1-3)GlcNAc(b1-3)GalNAc
# Method in brief: as §1
# [12] = biological target: Neu5Ac(a2-3)Gal(b1-3)[Fuc(a1-4)]GlcNAc(b1-3)Gal(b1-3)[Fuc(a1-4)]GlcNAc
# Method in brief: as §1
# [13] = biological target: Neu5Ac(a2-3)Gal(b1-3)[Neu5Ac(a2-6)]GalNAc
# Method in brief: as §1
# [14] = biological target: Neu5Ac(a2-3)Gal(b1-4)GlcNAc(b1-6)[Neu5Ac(a2-3)Gal(b1-3)]GalNAc
# Method in brief: as §1
# [15] = biological target: Neu5Ac(a2-3)[Neu5Ac(a2-6)]GalNAc
# Method in brief: as §1
# Neu5Ac(a2-6)GalNAc = biological target: Neu5Ac(a2-6)GalNAc
# Method in brief: as §1
# [16] = biological target: Neu5Ac(a2-6)GlcNAc(b1-4)GlcNAc
# Method in brief: as §1
# [17] = biological target: Neu5Gc(a2-3)Gal(b1-4)[Fuc(a1-3)]GlcNAc
# Method in brief: as §1
binder,measurement,setting,value
B1,glycan array binding signal (z-score),[1],-0.338
same,glycan array binding signal (z-score),Fuc(a1-2)Gal(b1-4)Glc,-0.361
same,glycan array binding signal (z-score),Fuc(a1-2)Gal(b1-4)Glc6S,-0.256
same,glycan array binding signal (z-score),[2],-0.343
same,glycan array binding signal (z-score),[3],-0.311
same,glycan array binding signal (z-score),Gal(a1-2)Gal,-0.331
same,glycan array binding signal (z-score),[4],-0.36
same,glycan array binding signal (z-score),Gal(a1-4)Gal(b1-4)Glc,-0.366
same,glycan array binding signal (z-score),[5],-0.337
same,glycan array binding signal (z-score),[6],-0.354
same,glycan array binding signal (z-score),[7],-0.353
same,glycan array binding signal (z-score),Gal3S(b1-3)GalNAc,-0.343
same,glycan array binding signal (z-score),Gal3S(b1-4)GlcNAc,-0.268
same,glycan array binding signal (z-score),[8],3.6
same,glycan array binding signal (z-score),[9],6.27
same,glycan array binding signal (z-score),[10],3.54
same,glycan array binding signal (z-score),[11],3.71
same,glycan array binding signal (z-score),[12],0.022
same,glycan array binding signal (z-score),[13],3.45
same,glycan array binding signal (z-score),[14],4.39
same,glycan array binding signal (z-score),[15],4.53
same,glycan array binding signal (z-score),Neu5Ac(a2-6)GalNAc,-0.072
same,glycan array binding signal (z-score),[16],3.52
same,glycan array binding signal (z-score),[17],-0.196
